Among the test systems are NCI-H23 lung; NCI-H226 lung; NCI-H322M lung; HOP-62 NSCLC; NCI-H460 lung; HOP-92 NSCLC; NCI-H522 lung; A549/ATCC NSCLC; 786-0 renal; COLO 205 colon; DU-145 prostate; K-562 leukemia; MALME-3M melanoma; MDA-MB-231 breast; RXF 393 renal; SF-268 CNS; SF-539 CNS; UACC-257 melanoma; M14 melanoma.
Common to all, as to assay: NCI-60 one-dose screen, 48 h (100 = growth as untreated, 0 = no growth, -100 = all killed)
Conditions in all cases: 10 µM unless noted

SMILES strings stand for the structures. Compounds without any hit were thinned out: in the full panel of roughly 83,000, 20% have a hit.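 Percent growth is the endpoint: 0 to 100 indicates growth inhibition (40 means 60% inhibition), 0 means no net growth, and negative values indicate cell death.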 Values without a mark were called inactive. Calls of active or inactive are those of the source. The calls were made as follows: active = growth percent below 10; inactive = the rest.

For the molecule `Brc1cccc(-n2ncc3c(Nc4ccc(-c5nnc(-c6ccccc6)o5)cc4)ncnc32)c1`, the growth in the assay with NCI-H23 lung is 94.5%; with NCI-H226 lung, 90.2%; with NCI-H322M lung, 104%; in the assay with HOP-62 NSCLC, 89.6%; in the assay with NCI-H460 lung it was 109%; in the assay with HOP-92 NSCLC, 104%. In addition, the growth is 98.3% in the assay with NCI-H522 lung; 109% in the assay with A549/ATCC NSCLC; 104% in the assay on 786-0 renal; 107% in the assay on COLO 205 colon; 111% in the assay on DU-145 prostate; 110% in the assay with K-562 leukemia. The growth with MALME-3M melanoma is 110%; in the assay on MDA-MB-231 breast it was 93.5%; with RXF 393 renal it was 92.9%; in the assay on SF-268 CNS, 98.6%; in the assay with SF-539 CNS it was 95.9%; in the assay with UACC-257 melanoma it was 108%. For the same molecule, the growth in the assay with M14 melanoma was 108%.

On to `NC(=S)N/N=C(/c1cccs1)C1CC1`, for which the growth was 101% with NCI-H23 lung; 90.5% in the assay with NCI-H226 lung; 93% in the assay on NCI-H322M lung; 91.8% in the assay on HOP-62 NSCLC; 106% in the assay with NCI-H460 lung; 107% in the assay on HOP-92 NSCLC. Also, the growth in the assay with NCI-H522 lung was 87.4%; in the assay on A549/ATCC NSCLC, 63.6%; in the assay on 786-0 renal, 105%; in the assay with COLO 205 colon it was 105%; in the assay with DU-145 prostate, 105%; in the assay with K-562 leukemia, 69.3%. Also, the growth with MALME-3M melanoma is 96%; in the assay with MDA-MB-231 breast, 91.4%; in the assay with RXF 393 renal, 102%; in the assay with SF-268 CNS, 99.4%; in the assay with SF-539 CNS it was 95.7%; in the assay on UACC-257 melanoma, 39.4%. Also, in the assay with M14 melanoma, the growth is 71.3%.

On to `Clc1cc(Br)ccc1-c1ccc(CNCC2CCNCC2)o1`, for which the growth in the assay on NCI-H23 lung is 69.6%; in the assay on NCI-H226 lung, 48.4%; in the assay on NCI-H322M lung, 60.2%; in the assay with HOP-62 NSCLC, 41%; with NCI-H460 lung, 9.35% (active); in the assay on HOP-92 NSCLC, 56.3%. The growth in the assay on NCI-H522 lung is 55.3%; with A549/ATCC NSCLC it was 17%; with 786-0 renal, 42.3%; in the assay with COLO 205 colon, 27.9%; with DU-145 prostate, 62.4%; in the assay with K-562 leukemia, 18.9%. Also, the growth in the assay on MALME-3M melanoma was -4.35% (active); in the assay with MDA-MB-231 breast it was 50.8%; in the assay with RXF 393 renal, 64.8%; with SF-268 CNS it was 45%; with SF-539 CNS it was 29.6%; with UACC-257 melanoma it was 79.6%. Further, the growth in the assay on M14 melanoma was 55.2%.

`O=C1c2ccccc2C2N1CCC1CCc3ccccc3N12` (configuration not stated): the growth with NCI-H23 lung is 99.5%; in the assay on NCI-H226 lung, 90.2%; in the assay with NCI-H322M lung it was 85.4%; in the assay on HOP-62 NSCLC it was 108%; with NCI-H460 lung, 104%; in the assay on HOP-92 NSCLC it was 73.6%. Besides, the growth in the assay with NCI-H522 lung is 84.8%; in the assay with A549/ATCC NSCLC, 99.1%; with 786-0 renal, 99.7%; with COLO 205 colon, 112%; in the assay on DU-145 prostate, 117%; in the assay with K-562 leukemia it was 89.4%. For the same molecule, the growth with MALME-3M melanoma was 88.9%; in the assay with MDA-MB-231 breast, 92.7%; with RXF 393 renal, 106%; in the assay on SF-268 CNS, 111%; in the assay with SF-539 CNS it was 88.9%; in the assay with UACC-257 melanoma, 102%. Further, the growth with M14 melanoma is 97.1%.

Regarding `O=c1[nH]c2ccccc2n2cc3cccnc3c12`, the growth is 77.5% in the assay on NCI-H23 lung; 64.2% with NCI-H226 lung; 116% with NCI-H322M lung; 68.7% in the assay on HOP-62 NSCLC; 37.3% with NCI-H460 lung; 83.6% in the assay on HOP-92 NSCLC. Moreover, the growth is 57.6% in the assay with NCI-H522 lung; 83.5% in the assay on A549/ATCC NSCLC; 71.1% with 786-0 renal; 70% in the assay with COLO 205 colon; 87.5% in the assay with DU-145 prostate; 47.2% in the assay with K-562 leukemia. Also, the growth with MALME-3M melanoma is 116%; in the assay on MDA-MB-231 breast, 65.7%; in the assay on RXF 393 renal it was 80.8%; with SF-268 CNS, 79.3%; in the assay with SF-539 CNS, 75.5%; with UACC-257 melanoma, 97.1%. The growth with M14 melanoma was 84.1%.

As for `C/C(=N\NC(=S)N1CCCCC1)c1ccccn1`, the growth in the assay on NCI-H23 lung was 30.8%; in the assay with NCI-H226 lung it was 7.07% (active); in the assay with NCI-H322M lung, 4.53% (active); with HOP-62 NSCLC, 21%; in the assay on NCI-H460 lung it was -23.9% (active); with HOP-92 NSCLC, -1.04% (active). In addition, the growth in the assay with NCI-H522 lung was 11.5%; in the assay with A549/ATCC NSCLC it was 9.13% (active); in the assay on 786-0 renal, 15.5%; in the assay with COLO 205 colon, -14% (active); in the assay with DU-145 prostate, 28.3%; in the assay on K-562 leukemia it was 2.29% (active). Further, the growth in the assay with MALME-3M melanoma was 5.96% (active); in the assay on MDA-MB-231 breast, 24.7%; with RXF 393 renal, -17.6% (active); in the assay on SF-268 CNS, 8.38% (active); with SF-539 CNS it was 5.37% (active); in the assay on UACC-257 melanoma, -2.18% (active). For the same molecule, the growth in the assay with M14 melanoma is -33.4% (active).

On to `COc1ccc2[nH]c(O)c(/C=c3/ccc4c(c3)N=C(c3ccc(C(F)(F)F)cc3)N=4)c2c1`, for which the growth with NCI-H23 lung is 82.4%; in the assay on NCI-H226 lung, 96.9%; in the assay on NCI-H322M lung, 76.1%; in the assay on HOP-62 NSCLC, 100%; with NCI-H460 lung, 53.5%; in the assay with HOP-92 NSCLC it was 71.9%. In addition, the growth is 89.6% in the assay on NCI-H522 lung; 66.4% in the assay with A549/ATCC NSCLC; 37.3% with 786-0 renal; 102% in the assay on COLO 205 colon; 86.6% in the assay with DU-145 prostate; 29.7% in the assay with K-562 leukemia. For the same molecule, the growth with MALME-3M melanoma is 99.9%; in the assay on MDA-MB-231 breast, 74.8%; with RXF 393 renal it was -4.65% (active); in the assay on SF-268 CNS, 85.6%; with SF-539 CNS, 78.2%; in the assay on UACC-257 melanoma it was 94.9%. Also, the growth in the assay with M14 melanoma is 90.1%.

Take `[O-]/[N+](=C\c1ccccc1)CC1(O)CCCCC1`: the growth was 104% in the assay with NCI-H23 lung; 99.5% in the assay on NCI-H226 lung; 112% in the assay on NCI-H322M lung; 109% in the assay with HOP-62 NSCLC; 103% in the assay with NCI-H460 lung; 78% with HOP-92 NSCLC. Moreover, the growth is 93.7% in the assay on NCI-H522 lung; 101% in the assay with A549/ATCC NSCLC; 109% in the assay with 786-0 renal; 117% in the assay with COLO 205 colon; 109% with DU-145 prostate; 95.7% with K-562 leukemia. In addition, the growth with MALME-3M melanoma is 108%; with MDA-MB-231 breast, 101%; in the assay on RXF 393 renal, 107%; in the assay on SF-268 CNS, 105%; with SF-539 CNS, 97%; with UACC-257 melanoma it was 102%. The growth with M14 melanoma was 109%.
